Shn3 3UTR inh: inhibitors of Schnurri-3 3'UTR reporter in osteoblasts | 360,000 tested, 0.52% active | inhibition, % at 12.5 µM | Clone20 osteoblast Shn3 3'UTR firefly luciferase, 24 h;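 active means mean inhibition of at least 75% with every replicate also reaching 75%; inconclusive means mean inhibition at least 75% but some replicate below; inactive means mean inhibition below 75%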;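 further: 0% = median of neutral control wells and 100% = pilot-screen positive control compound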
TRPM1 prom inh: inhibitors of MITF-driven TRPM1 promoter in melanoma cells | SK-MEL-5 TRPM1 promoter luciferase, 24 h | inhibition, % at 12.5 µM | 330,000 tested, 0.83% active | AID 488899;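 active means mean inhibition across replicates of 60% or more, whatever share of single replicates reaches that level; inconclusive means some that reach 60%, reason not given; inactive means mean inhibition across replicates below 60%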
PAX8 reporter: inhibitors of PAX8 transcriptional activity in RMG-I cells. 360,000 tested, 1.2% active. inhibition, % at 12.6 µM. RMG-I TPO-luciferase reporter, SteadyGlo, 24 h;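 active means mean replicate inhibition at least 60% with every replicate also reaching 60%; inconclusive means only one of the two criteria is met; inactive means mean below 60% and not all replicates reaching 60%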;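 further: luciferase light reporting Pax8 driven TPO promoter activity; plate controls were median of neutral control wells for no effect and mitoxantrone controls for full effect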
ABHD5 PLIN5 PPI: ABHD5-PLIN5 protein interaction inhibition | Q00G26+Q8WTS1 | Split G. princeps luciferase complementation, luminescence, 4 h | inhibition, % at 4 µM | 360,000 tested, 0.78% active | AID 602281;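 active means inhibition above the mean inhibition across every tested compound plus 3 SD, cut at about 22% in these data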;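 further: 0% = DMSO only wells and the 100% control is not disclosed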
Target sequence (Q00G26 whole entry, looked up): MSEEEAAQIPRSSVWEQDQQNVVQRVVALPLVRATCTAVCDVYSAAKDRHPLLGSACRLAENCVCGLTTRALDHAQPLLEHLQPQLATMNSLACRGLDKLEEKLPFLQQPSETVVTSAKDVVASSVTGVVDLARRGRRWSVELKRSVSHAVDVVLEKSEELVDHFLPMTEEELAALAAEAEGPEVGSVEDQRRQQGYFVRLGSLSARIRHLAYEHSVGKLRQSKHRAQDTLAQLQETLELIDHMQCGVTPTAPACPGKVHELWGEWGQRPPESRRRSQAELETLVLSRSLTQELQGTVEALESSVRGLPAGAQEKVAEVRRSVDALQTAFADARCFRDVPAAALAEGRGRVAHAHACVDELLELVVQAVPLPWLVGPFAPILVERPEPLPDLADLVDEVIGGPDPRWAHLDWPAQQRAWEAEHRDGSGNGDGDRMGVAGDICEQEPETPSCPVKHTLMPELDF
Target sequence (Q8WTS1 whole entry, looked up): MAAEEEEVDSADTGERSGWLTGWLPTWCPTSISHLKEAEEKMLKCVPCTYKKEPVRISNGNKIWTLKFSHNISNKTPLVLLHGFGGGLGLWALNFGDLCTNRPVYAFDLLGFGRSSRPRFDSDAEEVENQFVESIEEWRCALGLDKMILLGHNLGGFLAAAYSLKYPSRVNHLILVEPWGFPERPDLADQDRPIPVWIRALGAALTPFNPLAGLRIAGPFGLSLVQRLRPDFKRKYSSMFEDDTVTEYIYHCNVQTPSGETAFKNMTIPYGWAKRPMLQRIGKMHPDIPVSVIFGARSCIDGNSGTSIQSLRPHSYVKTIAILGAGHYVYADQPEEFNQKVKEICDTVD
Peg3 promoter: reduces Peg3 promoter-driven luciferase expression in HeLa; inhibition, % at 20 µM; HeLa PEG-Prom luciferase reporter, luminescence, overnight; 360,000 tested, 1.7% active;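 active means inhibition of at least 50% at 20 µM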
EWS-Fli block: inhibitors of EWS/Fli oncoprotein transcriptional activity | A673 NR0B1-luciferase reporter, viability-normalised | inhibition, % at 12.6 µM | 350,000 tested, 0.67% active | AID 651661;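 active means mean inhibition of at least 50% after viability correction, with every replicate also passing that limit; inconclusive means mean reaches 50% but only one of two replicates passes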;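 further: firefly luciferase signal divided by Alamar Blue viability fluorescence both relative to DMSO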
* = called active by the depositor; ? = inconclusive; . = not tested or not shown. Hits are enriched below; roughly 3% of the tested compounds scored in any of these assays.

SMILES	Shn3 3UTR inh	TRPM1 prom inh	PAX8 reporter	ABHD5 PLIN5 PPI	Peg3 promoter	EWS-Fli block
COc1ccc(-c2ccc3c(c2)[C@@H]2[C@@H](CCN2C(=O)C2CCCCC2)[C@H](CO)N3C)cc1	.	.	93*	.	.	13
COc1cc(SC)ccc1C(=O)Nc1ccc(Br)cn1	75	57	3	-1	55*	73*
CCOc1ccccc1CNC(=O)C1CCCN(c2nnc(C)c3c(C)n(-c4ccccc4)nc23)C1 (stereo not drawn)	58	81*	81*	16	55*	63*
COc1ccc(NC(=O)N(C)C[C@@H]2OCCCC[C@H](C)Oc3ccc(NS(C)(=O)=O)cc3C(=O)N([C@@H](C)CO)C[C@@H]2C)cc1	.	.	14	.	.	-11
COc1ccc(-c2cn(CC[C@@H]3CC[C@H](NC(=O)Cc4ccccn4)[C@H](CO)O3)nn2)cc1	.	.	90*	.	.	3
CC(C)NC(=O)N(C)C[C@H]1OCCCC[C@@H](C)Oc2ccc(NC(=O)c3ccccc3)cc2C(=O)N([C@@H](C)CO)C[C@@H]1C	.	.	-3	.	.	.
Cc1ccc2nsnc2c1S(=O)(=O)N(Cc1cc2cccc(C)c2[nH]c1=O)CC1CCCO1 (stereo not drawn)	21	9	.	-1	84*	.
COc1cccc(C(=O)Nc2cccc(-c3nnc(-c4ccco4)o3)c2)c1	-6	12	.	0	94*	.
Cc1ccccc1S(=O)(=O)NCC[C@H]1CC[C@H](NC(=O)Nc2cccc(Cl)c2)[C@H](CO)O1	.	.	5	.	.	11
CCCCCCSc1cc(-c2nc3ccc(Cl)cn3c2NCCCC)ccc1OC	15	-16	11	-6	-3	12
N#C[C@@H]1[C@H](c2ccccc2-c2ccccc2)[C@H](CO)N1C(=O)Cc1cccnc1	.	.	-3	.	.	5
COc1ccc(CN(C)C[C@@H]2OCCCC[C@H](C)Oc3ccc(NS(=O)(=O)c4ccc(C)cc4)cc3C(=O)N([C@H](C)CO)C[C@H]2C)cc1	.	.	82*	.	.	11
CC(C)(C)n1nnnc1C(c1cccs1)N1CCCC2(CCCCC2)C1 (stereo not drawn)	85*	2	.	8	27	8
O=C(C1CCC1)N1C[C@H]2[C@@H](c3ccccc31)[C@@H](CO)N2C(=O)c1ccccc1	.	.	-6	.	.	-4
CO[C@H]1O[C@H](CO)[C@@H](OC(=O)Nc2cccc(F)c2)[C@H](OC(=O)Nc2ccccc2)[C@@H]1OC(=O)Nc1ccccc1	.	.	10	.	.	2
O=C(Nc1ccc(-c2nc3cccnc3s2)cc1)C1CCCO1 (stereo not drawn)	83	.	0	-3	50	66*
CC(C)c1onc(C(=O)N2CCN(C(c3ccccc3)c3ccccc3)CC2)c1[N+](=O)[O-]	6	0	84*	5	17	64*
C[C@H](CO)N1C[C@H](C)[C@H](CN(C)CC2CCCCC2)Oc2ccc(NC(=O)Nc3ccc(F)cc3)cc2CC1=O	.	.	9	.	.	60*
O=C(Nc1nc(-c2ccccn2)cs1)c1ncc(Cl)c(Cl)c1Cl	10	13	.	2	69*	.
COc1ccc(CNC(=O)C[C@@H]2CC[C@@H]3[C@H](COc4ccc(NC(=O)C(C)C)cc4C(=O)N3C)O2)cc1	.	.	-11	.	.	-2
COc1cccc(C#Cc2ccc([C@H]3[C@@H](CO)N(C(=O)C4CCCCC4)[C@H]3C#N)cc2)c1	.	.	78*	.	.	16
O=C(NN=Cc1ccco1)C(=O)Nc1cccc(C(F)(F)F)c1	.	.	-5	.	.	-6
CN(C)CC#Cc1ccc([C@@H]2[C@@H](CO)N3CCCCN(C(=O)Nc4ccc(F)cc4)C[C@@H]23)cc1	.	.	-47	.	.	-5
COc1ccc(CN(C)C[C@H]2Oc3ccc(NS(=O)(=O)c4cccs4)cc3C(=O)N([C@H](C)CO)C[C@@H]2C)cc1	.	.	.	.	.	-1
CCC(=O)N1[C@H](CO)[C@H]2c3ccccc3N(S(=O)(=O)c3ccccc3F)C[C@H]21	.	.	10	.	.	2
SMILES	Shn3 3UTR inh	TRPM1 prom inh	PAX8 reporter	ABHD5 PLIN5 PPI	Peg3 promoter	EWS-Fli block
Cc1ccc(/C=N/NC(=O)c2cccc(S(=O)(=O)N3CCOCC3)c2)o1	4	-4	0	3	110*	-4
CCCCCc1ccc(OCCCC[n+]2ccc(C)cc2)c(CCCCC)c1	84	101*	74*	21	100*	33
Cc1csc(NC(=O)CSc2nc3[nH]c(=O)cc(O)c3s2)n1	76	87*	31	-3	99*	32
COc1ccc(/C=N/Nc2cc(C)nc3ccc(Br)cc23)cc1	93*	99*	95*	0	101*	48
CCc1ccc(CNCc2ccc(OCC(O)CN(C)Cc3ccccc3)cc2)nc1 (stereo not drawn)	86*	6	33	-4	10	43
CCOc1ccc(-c2csc(NC(=O)c3cccc(N4C(=O)CCC4=O)c3)n2)cc1	-15	-7	5	11	-9	-4
CN1C(=O)c2cc(NC(=O)NCc3ccccc3)ccc2OC[C@@H]2O[C@@H](CC(=O)O)CC[C@H]21	.	.	-3	.	.	3
CN(C)C(=O)C[C@@H]1CC[C@@H](NC(=O)Nc2cccc(F)c2)[C@H](CO)O1	.	.	-3	.	.	-4
COc1ccc(/C=N/NC(=O)c2[nH]c3ccc(Br)cc3c2-c2ccccc2)cc1	-18	68*	102*	-2	-10	.
Cc1noc(C)c1NC(=O)N(C)C[C@@H]1Oc2c(NC(=O)Nc3ccc(F)cc3)cccc2C(=O)N([C@@H](C)CO)C[C@@H]1C	.	.	1	.	.	-2
Cc1ccc(S(=O)(=O)N2C[C@H](O)COC[C@H]3O[C@@H](CC(=O)NCc4ccc(Cl)c(Cl)c4)CC[C@@H]32)cc1	.	.	75*	.	.	25
C[C@@H]1CN([C@H](C)CO)C(=O)c2cc(NC(=O)CCCCCC(=O)Nc3ccccc3N)ccc2O[C@@H]1CN(C)Cc1ccc(C(F)(F)F)cc1	.	.	95*	.	.	.
C=CCS(=O)(=O)c1nc2ccccc2s1	9	1	.	15	104*	.
CCc1nc(N2[C@H](C#N)[C@H](c3ccccc3-c3ccccc3F)[C@H]2CO)sc1C	.	.	15	.	.	2
Cc1ccc2nsnc2c1NC(=O)c1ccc(-c2cc(Cl)ccc2Cl)o1	63	72*	.	2	101*	.
CCS(=O)(=O)N1CCC2(CC1)CN(C)[C@@H](CO)c1c2c2ccc(OC)cc2n1C	.	.	.	.	.	5
CC(C)(C)[S@@](=O)N1Cc2cc(C(=O)N[C@@H]3CCN(Cc4ccccc4)C3)nc(-c3cccc(-c4ccncc4)c3)c2[C@H]1CCO	.	.	-2	.	.	7
Cc1cc(O)cc(O)c1/C=N/NC(=O)c1ccc2c(c1)OCCO2	91*	.	-23	4	-19	-65
